Assay [1] in a line: Nuclear factor erythroid 2-related factor 2/antioxidant responsive element (Nrf2/ARE) small molecule agonists: qHTS cell viability counter screen in human keratinocytes (AID 1919968; active means well fitted curve in the direction sought with a large enough effect in the repeat runs; an effect the other way counts as inactive or inconclusive; further: nearly all actives have a fitted effect of over 55% in size). The method, boiled down:
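Measured as CellTiter-Fluor fluorescence, this readout tracks cytotoxicity in the same wells as the ARE-luciferase screen. HaCaT reporter cells (1,500/well) received compounds after a 5 h pre-incubation and were exposed for 23 h.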
(Quantitative high-throughput screening tests each substance at several concentrations.)

The nature of assay [2]: Nuclear factor erythroid 2-related factor 2/antioxidant responsive element (Nrf2/ARE) small molecule agonists: luciferase reporter gene qHTS assay in human keratinocytes (AID 1919969). Further: nearly all actives have a fitted effect of over 35% in size. Further: potency means the concentration at half of the fitted maximal effect.
Assay [3] concerns the target Gonadotropin-releasing hormone receptor (Homo sapiens) (UniProt P30968). Kind of assay: Human gonadotropin-releasing hormone receptor (GnRHR) small molecule agonists, calcium flux assay in GnRHR-HEK293 cells (AID 1920063). Further: nearly all actives have a fitted effect of over 35% in size. The method, boiled down:
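Fluorescence kinetics (480 nm excitation, 540 nm emission; 3 min, 1 s steps) report calcium mobilisation in human GnRHR-HEK293 cells in agonist mode. Dye incubation: 1 h, 37 C.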

Assay [4] deals with KiSS-1 receptor (Homo sapiens) (UniProt Q969F8). The experiment in a line: Human kisspeptin (KISS1R) small molecule agonists, calcium flux assay in KISS1R-HEK293 cells (AID 1920064; active means well fitted curve in the direction sought with a large enough effect in the repeat runs; an effect the other way counts as inactive or inconclusive). Put shortly:
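Measures KISS1R agonism through calcium-sensitive dye fluorescence in stably transfected HEK293 cells, read for 3 min after pin-tool compound delivery; 15-point titrations in triplicate.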
In general terms: A change in cytosolic calcium serves as a functional read-out for many receptors and channels.

The nature of assay [5]: G protein-coupled receptor (GPCR) small molecule agonists, calcium flux assay: HEK293 wild type cell line counter screen (AID 1920065). Put shortly: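 Readout: fluorescence at 480 nm excitation/540 nm emission, sampled at 1 s intervals for 3 min. Cells had been cultured 18 h, then dye-loaded 1 h at 37 C before compound or ATP addition.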
Assay [6] in a line: p53 small molecule agonists, cell-based qHTS assay with human liver microsomes (AID 1963577).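 Further: p53 response element beta-lactamase reporter cells with liver microsomes plus NADPH.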 The method, boiled down:
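Metabolically competent format: test substances, human liver microsomes and NADPH (both 0.5 mg/mL final) incubated with p53RE-bla cells 16 h at 37 C. Beta-lactamase reporter signal then quantified by fluorescence.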

The nature of assay [7]: p53 small molecule agonists, cell-based qHTS assay with human liver microsomes: qHTS cell viability counter screen (AID 1963579). Further: nearly all actives have a fitted effect of over 45% in size. The method, boiled down:
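Tox21 library compounds, delivered from DMSO stocks, were tested on p53RE-bla cells together with 0.5 mg/mL human liver microsomes and 0.5 mg/mL NADPH (final) over 16 h at 37 C; CellTiter-Glo luminescence served as the cytotoxicity measure.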

Assay [8] is described as follows: p53 small molecule agonists, cell-based qHTS assay with rat liver microsomes: qHTS cell viability counter screen (AID 1963580). Further: nearly all actives have a fitted effect of over 45% in size. The method, boiled down: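 Intracellular ATP, by CellTiter-Glo luminescence, defines viability. HCT-116 p53RE-bla cells, 4,000 per well, were compound-treated in the presence of rat liver microsomes and NADPH for 16 h at 37 C.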
The nature of assay [9]: p53 small molecule agonists, cell-based qHTS assay: qHTS cell viability counter screen (AID 1963581). Further: nearly all actives have a fitted effect of over 45% in size. Put shortly: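 In the same plates used for the p53 bla reporter, HCT-116 cells given compounds for 16 h at 37 C received CellTiter-Glo; luminescence was recorded 30 min later at room temperature.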
Assay [10] is described as follows: p53 small molecule agonists, cell-based qHTS assay (AID 1963582; active means well fitted activation curve with a large enough effect in the signal ratio in the repeat runs, not every such curve was filed as active; the % refers to the signal ratio). Put shortly:
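Compounds are pin-transferred in DMSO onto p53RE-bla cells and incubated 16 h at 37 C. The B/G FRET beta-lactamase substrate is then applied for 2 h at RT and fluorescence recorded.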

Assay [11] has as its target 5-hydroxytryptamine receptor 2A (Homo sapiens) (UniProt P28223). The experiment in a line: 5-hydroxytryptamine receptor 2A (HTR2A) small molecule antagonists, cell-based qHTS assay (AID 1963586). Further: nearly all actives have a fitted effect of over 45% in size. The method, boiled down:
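Antagonist-mode intracellular calcium assay: DOI (4 nM) added after 5 min compound pre-incubation at room temperature to dye-loaded HTR2A-CHO cells. Fluorescence followed for 3 min, sampled every second.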

The target of assay [12] is Muscarinic acetylcholine receptor M1 (Homo sapiens) (UniProt P11229). Kind of assay: Cholinergic receptor muscarinic 1 (CHRM1) small molecule agonists, cell-based qHTS assay (AID 1963589). Further: nearly all actives have a fitted effect of over 35% in size. Put shortly: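 Each compound was tested at 15 concentrations across three independent runs on dye-loaded CHO cells stably expressing human CHRM1, reading intracellular calcium fluorescence kinetically at 1 sec intervals.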

Assay [13] can be described thus: cAMP Responsive Elements (CRE) small molecule antagonists, cell-based qHTS assay (AID 1963591; active means well fitted inhibition curve with a large enough effect in the signal ratio in the repeat runs, not every such curve was filed as active; the % refers to the signal ratio). The method, boiled down:
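Inhibition of NKH477-driven (0.25 uM final) CRE-beta-lactamase signal in HEK293T cells, 3 h compound exposure at 37 °C, detected by FRET substrate fluorescence.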

Assay [14] addresses Beta-2 adrenergic receptor (Homo sapiens) (UniProt P07550). Kind of assay: Adrenergic beta2 receptor (ADRB2) small molecule antagonists, cell-based qHTS assay (AID 1963592). Further: series mostly up to about 92 µM; nearly all actives have a fitted effect of over 50% in size. The method, boiled down:
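Cells (CHO, stable ADRB2 overexpression) incubated 18-20hr at 37C; compounds added from DMSO; agonist mix (1nM isoproterenol, 100uM IBMX, 25uM Ro-20-1724) added; 0.5hr RT; d2-cAMP and anti-cAMP-cryptate added; 1hr RT; 665/615 nm read.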

For assay [15], the target named is D(2) dopamine receptor (Homo sapiens) (UniProt P14416). The experiment in a line: Dopamine D2 receptor (DRD2) small molecule agonists, cell-based qHTS assay (AID 1963594). Further: nearly all actives have a fitted effect of over 35% in size. Put shortly: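 cAMP accumulation in DRD2-HEK293 cells measured by HTRF after 1 h detection; compounds added 10 min before NKH477 (200nM […]) forskolin-analogue stimulation, 30 min at room temperature, with Ro20-1724 present at 0.1 mM final.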

Assay [16] has the same target. The experiment in a line: Dopamine D2 receptor (DRD2) small molecule antagonists, cell-based qHTS assay (AID 1963595; active means well fitted inhibition curve with a large enough effect in the signal ratio in the repeat runs, with a control signal flat; the % refers to the signal ratio). Put shortly: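 Antagonist mode in DRD2-HEK293 cells: after compound addition with 0.1 mM Ro20-1724, cells received quinpirole (12 nM) and NKH477 (200 nM) for 30 min at room temperature; HTRF cAMP read after 1 h detection.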
The nature of assay [17]: p53 small molecule agonists, cell-based qHTS assay with rat liver microsomes (AID 1963578). Put shortly: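 Each plate received p53RE-bla cells, then compound, then rat liver microsomes and NADPH (both 0.5 mg/mL final). Plates were held 16 h at 37 C, and beta-lactamase activity was detected with LiveBLAzer over 2 h.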
Assay [18] addresses 5-hydroxytryptamine receptor 2A (Homo sapiens) (UniProt P28223). The experiment in a line: 5-hydroxytryptamine receptor 2A (HTR2A) small molecule agonists, cell-based qHTS assay (AID 1963587). Further: nearly all actives have a fitted effect of over 30% in size. Put shortly:
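Kinetic calcium-flux fluorescence (2 min, 1 sec intervals) after compound addition in agonist mode. HTR2A-CHO cells were cultured 18 h, then dye-loaded 1 h at 37 C.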

For assay [19], the target named is Muscarinic acetylcholine receptor M1 (Homo sapiens) (UniProt P11229). The experiment in a line: Cholinergic receptor muscarinic 1 (CHRM1) small molecule antagonists, cell-based qHTS assay (AID 1963588). Further: nearly all actives have a fitted effect of over 40% in size. Put shortly:
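CHRM1-CHO calcium-flux assay, antagonist mode. Cells were seeded 18 h, dye-loaded 1 h at 37 C and given compound for 5 min at RT, then acetylcholine was added at 50nM. FDSS fluorescence was read 3 min; 15 concentrations, three runs.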

Assay [20] is described as follows: cAMP Responsive Elements (CRE) small molecule agonists, cell-based qHTS assay (AID 1963590). The method, boiled down: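 Cell line: CRE-bla HEK 293T; medium DMEM/10% dialyzed FBS/0.1 mM NEAA/1 mM pyruvate/25 mM HEPES; 3 h compound exposure; beta-lactamase FRET readout after 2 h substrate loading at RT.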

Values without a mark were called inactive. Records with an inconclusive call do not appear. Active and inactive are the calls of the source. Unless noted, the call rests on the fitted dose curve.

KiSS-1 receptor (Homo sapiens), sequence (Q969F8 whole entry, looked up): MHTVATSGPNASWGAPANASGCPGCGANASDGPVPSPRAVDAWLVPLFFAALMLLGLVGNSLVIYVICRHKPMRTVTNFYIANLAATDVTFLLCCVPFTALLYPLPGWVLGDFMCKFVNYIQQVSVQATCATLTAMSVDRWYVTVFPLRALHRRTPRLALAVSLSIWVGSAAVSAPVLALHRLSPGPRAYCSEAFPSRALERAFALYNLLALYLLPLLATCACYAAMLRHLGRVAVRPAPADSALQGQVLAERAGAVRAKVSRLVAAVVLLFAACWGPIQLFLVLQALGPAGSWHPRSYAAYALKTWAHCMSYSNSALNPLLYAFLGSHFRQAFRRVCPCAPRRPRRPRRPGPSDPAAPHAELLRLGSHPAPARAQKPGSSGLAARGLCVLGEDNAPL
5-hydroxytryptamine receptor 2A (Homo sapiens), sequence (P28223 whole entry, looked up): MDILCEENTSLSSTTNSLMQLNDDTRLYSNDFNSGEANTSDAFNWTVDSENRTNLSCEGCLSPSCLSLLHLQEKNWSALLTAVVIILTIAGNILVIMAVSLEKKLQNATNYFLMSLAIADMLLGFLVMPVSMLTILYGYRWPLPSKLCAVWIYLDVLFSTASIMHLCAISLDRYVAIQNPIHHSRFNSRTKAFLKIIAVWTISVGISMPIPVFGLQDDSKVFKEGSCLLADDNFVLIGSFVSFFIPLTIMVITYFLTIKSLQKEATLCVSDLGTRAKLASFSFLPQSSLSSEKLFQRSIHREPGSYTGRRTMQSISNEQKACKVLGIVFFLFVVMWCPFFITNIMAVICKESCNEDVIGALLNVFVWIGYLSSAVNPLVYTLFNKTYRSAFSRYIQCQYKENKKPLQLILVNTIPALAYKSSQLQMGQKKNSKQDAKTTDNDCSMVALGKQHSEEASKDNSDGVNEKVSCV
Beta-2 adrenergic receptor (Homo sapiens), sequence (P07550 whole entry, looked up): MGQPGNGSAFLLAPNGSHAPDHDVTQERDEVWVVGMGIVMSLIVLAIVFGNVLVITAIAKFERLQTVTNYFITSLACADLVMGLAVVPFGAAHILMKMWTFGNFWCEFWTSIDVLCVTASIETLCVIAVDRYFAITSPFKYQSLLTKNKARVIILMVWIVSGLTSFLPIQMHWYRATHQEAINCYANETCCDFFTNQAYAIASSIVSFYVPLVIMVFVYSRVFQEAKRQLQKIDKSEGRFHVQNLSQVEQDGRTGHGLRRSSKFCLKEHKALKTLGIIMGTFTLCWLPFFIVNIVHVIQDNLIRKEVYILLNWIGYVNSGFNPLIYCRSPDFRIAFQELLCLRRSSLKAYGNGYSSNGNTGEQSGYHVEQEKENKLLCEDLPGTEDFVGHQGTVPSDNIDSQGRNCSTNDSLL
Gonadotropin-releasing hormone receptor (Homo sapiens), sequence (P30968 whole entry, looked up): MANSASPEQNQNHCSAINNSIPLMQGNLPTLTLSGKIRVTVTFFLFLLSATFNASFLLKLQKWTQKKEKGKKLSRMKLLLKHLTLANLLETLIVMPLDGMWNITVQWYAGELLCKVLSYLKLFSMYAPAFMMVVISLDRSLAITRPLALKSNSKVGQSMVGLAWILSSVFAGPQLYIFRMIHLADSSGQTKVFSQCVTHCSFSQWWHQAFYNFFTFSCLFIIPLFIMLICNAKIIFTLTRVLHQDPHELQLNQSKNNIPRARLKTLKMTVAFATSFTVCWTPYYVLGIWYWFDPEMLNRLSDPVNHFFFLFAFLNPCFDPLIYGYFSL
D(2) dopamine receptor (Homo sapiens), sequence (P14416 whole entry, looked up): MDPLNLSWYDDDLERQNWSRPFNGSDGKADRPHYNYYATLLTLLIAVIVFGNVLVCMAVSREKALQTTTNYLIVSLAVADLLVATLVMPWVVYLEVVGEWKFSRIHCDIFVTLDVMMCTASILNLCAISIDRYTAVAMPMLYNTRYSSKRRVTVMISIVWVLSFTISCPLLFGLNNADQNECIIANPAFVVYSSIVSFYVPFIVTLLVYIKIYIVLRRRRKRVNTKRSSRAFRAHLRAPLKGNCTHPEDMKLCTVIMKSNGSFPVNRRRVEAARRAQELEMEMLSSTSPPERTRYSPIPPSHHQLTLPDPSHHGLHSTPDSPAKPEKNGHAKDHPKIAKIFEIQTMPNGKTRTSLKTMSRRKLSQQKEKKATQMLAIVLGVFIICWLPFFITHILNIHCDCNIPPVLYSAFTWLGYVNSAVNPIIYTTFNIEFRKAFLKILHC
Muscarinic acetylcholine receptor M1 (Homo sapiens), sequence (P11229 whole entry, looked up): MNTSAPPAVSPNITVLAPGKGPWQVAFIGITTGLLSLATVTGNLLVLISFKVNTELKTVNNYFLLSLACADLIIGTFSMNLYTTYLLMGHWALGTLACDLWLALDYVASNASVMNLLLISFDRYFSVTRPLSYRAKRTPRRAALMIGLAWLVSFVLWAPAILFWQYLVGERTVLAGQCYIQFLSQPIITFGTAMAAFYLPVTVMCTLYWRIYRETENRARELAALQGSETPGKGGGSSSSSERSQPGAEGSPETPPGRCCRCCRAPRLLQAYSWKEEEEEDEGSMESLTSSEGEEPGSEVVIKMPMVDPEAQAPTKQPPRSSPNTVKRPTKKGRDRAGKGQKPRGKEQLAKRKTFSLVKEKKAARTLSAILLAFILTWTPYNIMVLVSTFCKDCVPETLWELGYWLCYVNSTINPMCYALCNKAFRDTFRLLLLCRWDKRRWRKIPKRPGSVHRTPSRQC

For the molecule `COc1ccc2[nH]c(S(=O)Cc3ncc(C)c(OC)c3C)nc2n1` (stereo not drawn), the Potency result in assay [1], in assay [3], in assay [6], in assay [7], in [8] and in assay [9] was “inactive” throughout. Moreover, the Potency entry in [10], in assay [11], in [12], in assay [13], in assay [14] and in assay [15] was “inactive” each time. For the same molecule, the Potency entry in assay [16] is “inactive”. Besides, the Potency in assay [2] was 21.1 µM (active). Further, the outcome in [4] and in [5] was inactive.
Regarding `c1cnc2c(n1)CCCC2`, the Potency entry in assay [1], in assay [2], in [3], in assay [6], in assay [17] and in assay [9] was “inactive” throughout. Moreover, the Potency entry in [10], in [11], in assay [18], in assay [19], in assay [12] and in assay [20] was “inactive” each time. In addition, the Potency result in assay [13], in assay [14], in assay [15] and in [16] was “inactive” in each case. Moreover, the result in assay [4] and in assay [5] was inactive.
On to `COc1ccc2c(c1)C(=O)N(CCc1ccc(S(=O)(=O)NC(=O)NC3CCCCC3)cc1)C(=O)C2(C)C`, for which the Potency result in assay [1], in [2], in assay [3], in assay [6], in assay [17] and in assay [8] was “inactive” throughout. In addition, the Potency result in [18], in [19], in assay [14], in assay [15] and in assay [16] was “inactive” throughout. Moreover, the outcome in assay [4] and in assay [5] was inactive.
As to `CC(C)CCCCCCOC(=O)c1ccc(C(=O)OCCCCCCC(C)C)c(C(=O)OCCCCCCC(C)C)c1`, the Potency entry in [1], in assay [2], in [3], in assay [6], in [17] and in [9] was “inactive” throughout. Moreover, the Potency entry in [10], in assay [11], in assay [18], in assay [19], in assay [20] and in [14] was “inactive” in each case. In addition, the Potency result in assay [15] is “inactive”. The result in [4] and in assay [5] was inactive.
With `C[C@@H]1O[C@@H](O[C@@H]2[C@@H](O)[C@H](OCCc3ccc(O)c(O)c3)O[C@H](CO[C@@H]3O[C@H](CO)[C@@H](O)[C@H](O)[C@H]3O)[C@H]2OC(=O)/C=C/c2ccc(O)c(O)c2)[C@H](O)[C@H](O)[C@H]1O`, the Potency entry in assay [1], in assay [2], in assay [3], in [6], in [7] and in [8] was “inactive” throughout. Moreover, the Potency entry in [9], in assay [10], in [18], in assay [19], in assay [12] and in assay [20] was “inactive” each time. In addition, the Potency entry in assay [13] and in assay [16] was “inactive” throughout. For the same molecule, the result in [4] and in assay [5] was inactive.
As for `CCCCC(CC)CN` (stereo not drawn), the Potency result in [1], in assay [2], in [3], in assay [6], in assay [7] and in assay [8] was “inactive” in each case. The Potency entry in [9], in assay [10], in [11], in assay [18], in assay [12] and in assay [20] was “inactive” each time. For the same molecule, the Potency entry in [13], in assay [14] and in assay [16] was “inactive” each time. Besides, the result in [4] and in assay [5] was inactive.
Turning to `CCC1CO1` (stereo not drawn), the Potency result in assay [1], in assay [2], in assay [3], in assay [6], in [7] and in assay [8] was “inactive” throughout. For the same molecule, the Potency result in assay [9], in [10], in [11], in assay [18], in assay [12] and in assay [20] was “inactive” in each case. The Potency entry in assay [13], in assay [14], in [15] and in assay [16] was “inactive” each time. Moreover, the result in assay [4] and in assay [5] was inactive.

The values are drawn from PubChem BioAssay (Tox21).
